Screens (PubChem BioAssay)
PrP UTR inh: suppresses PrP 5' UTR mRNA reporter expression | cell-based PrP 5' UTR mRNA reporter, plate reader | inhibition, % (test concentration not listed) | 0.35% of 340,000 active; in the data active means inhibition above about 52%; further: 0 = median of the neutral control wells
PfHsp40 yeast: restores yeast growth despite PfHsp40 toxicity | S. cerevisiae expressing PfHsp40, growth rescue, ATP luminescence | growth rescue, % at 12.5 µM | AID 504582 | 0.68% of 340,000 active; in the data active means growth rescue above about 28%, passing the limit was not always enough;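 further: yeast W303a lacking pdr1 and pdr3 grown in galactose medium; growth measured after three days at 30 °C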
PrPC surface inh: reduces human prion protein on the cell surface; inhibition, % at 13.8 µM; P04156; 0.43% of 370,000 active; cell surface PrPC, TR-FRET read-out; AID 720596; in the data active means inhibition above about 24%; further: 0% = median of the test wells and 100% = reference compound wells
MazF activator: increases E. coli MazEF RNase cleavage of RNA; activation, % at 20 µM; 0.32% of 350,000 active; P0AE70; AID 504720; FAM/BHQ RNA-DNA oligo cleavage fluorescence, 5 h; in the data active means activation above about 50%
Target sequence (P0AE70 whole entry, looked up): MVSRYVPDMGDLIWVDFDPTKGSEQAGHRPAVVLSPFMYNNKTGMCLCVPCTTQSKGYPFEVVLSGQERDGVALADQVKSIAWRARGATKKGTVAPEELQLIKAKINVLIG
SSB-PriA inh: K. pneumoniae PriA-SSBct interaction inhibition. 0.6% of 430,000 active. inhibition, % at 33 µM. AlphaScreen SSBct-PriA binding, biotinylated peptide; in the data active means inhibition mostly above about 37%, no sharp cut-off; inactive means mostly below about 20%;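 further: plate controls were negative control peptide for no effect and reference peptide for full effect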
The depositor's hits bear a star; u = inconclusive; x = not tested or not shown; + = active, no number. The list is not random: actives were taken first. Their share in the collection is about 1.8%.

SMILES	PrP UTR inh	PfHsp40 yeast	PrPC surface inh	MazF activator	SSB-PriA inh
CCOC(=O)C(NCc1ccc2c(c1)OCO2)(NC(=O)c1ccccc1)C(F)(F)F (stereo not given)	-22	45*	0	-3	-6
Cc1csc2ncc(C(=O)NC(c3ccccc3)c3ccccc3)c(=O)n12	x	x	x	x	0
NC(=S)N/N=C/c1coc2cc(Br)ccc2c1=O	-30	0	-7	-38	x
O=C(/C=C/c1cccs1)Nc1cccc(NC(=O)/C=C/c2cccs2)n1	-70	2	6	0	-1
CCCCCC/C(=N/O)c1ccccn1	-27	162*	-5	4	x
Cc1nnc(NC(=O)CN2CC(C)OC(C)C2)s1 (stereo not given)	-64	28*	-3	13	-9
COc1ccc(N2CCN(C(=O)CN(C)S(=O)(=O)c3cccs3)CC2)cc1	-14	-1	4	-1	8
Cc1cccc2sc(N(CCCN(C)C)C(=O)c3nc4ccccc4s3)nc12	-22	0	-1	18	51*
O=C(CCc1ccccc1O)NN=Cc1ccc(Sc2cccc3cccnc23)o1	x	x	x	x	94*
Cc1[nH]c2ccccc2c1C=NNc1nc2ccccc2[nH]1	x	x	x	x	41*
COc1ccc(-c2cc(C(F)F)n3ncc(C(=O)Nc4ccc(C(=O)N5CCOCC5)cc4)c3n2)cc1	-14	-2	2	11	-6
Cc1cccc(C=Nc2sc3c(c2C(=O)OC(C)(C)C)CCN(C)C3)c1O	x	x	x	x	45*
Cc1ccc(C2CC2C(=O)NNC(=S)Nc2cccc(Cl)c2)cc1 (stereo not given)	-20	79*	14	2	-3
COc1ccc2nc3ccccc3nc2c1NC(=O)c1ccc(Cl)cc1Cl	-13	1	-6	+	3
CCOC(=O)C1=C(C)OC(N)=C(C#N)C12C(=O)N(C)c1ccccc12 (stereo not given)	-5	0	1	63*	-8
O=C(Cc1n[nH]c(=O)[nH]c1=O)NN=Cc1c(O)ccc2ccccc12	x	x	x	x	-9
CCOC(=O)NC1Cc2ccccc2C1Sc1ccccn1 (stereo not given)	-16	54*	1	6	-2
CCN1C(=O)N[C@@H](c2cccc(C(F)(F)F)c2)[C@@H](C(=O)OC)[C@H]1C	-25	9	3	-2	-22
CCOCC(=O)Nc1ccccc1Cc1nc(-c2ccncc2)no1	x	x	x	x	1
CCC(C)Sc1cc(-c2nc3ccccn3c2NC2CCCCC2)ccc1OC (stereo not given)	-4	u	7	-5	29
COc1ccc(N2CCN(C(=O)c3ccc(COc4ccc([N+](=O)[O-])cc4)o3)CC2)cc1	-22	2	-2	5	40*
O=C(Cc1ccc(-n2c(=O)c3ccccc3n(Cc3ccc(F)cc3)c2=O)cc1)NCC1CCCO1 (stereo not given)	-19	0	-9	0	-17
S=C(Nc1cccc(Cl)c1)Nc1cccc2cnccc12	-9	31*	x	4	3
CCN1C(=Cc2sc(-c3ccccc3C)c[n+]2C)Sc2ccccc21	x	x	x	x	3
Cc1ccsc1C(=O)N1CCCC(N(C)Cc2ccccc2)C1 (stereo not given)	-24	0	0	1	3
SMILES	PrP UTR inh	PfHsp40 yeast	PrPC surface inh	MazF activator	SSB-PriA inh
CCOC(=O)c1c(/N=C/N(C)C)sc(/C=N/Nc2ccccc2)c1-c1ccccc1Cl	-10	0	0	-13	x
FC(F)(F)c1ccccc1Cc1c(C2CCCCC2)nc2c3ccccc3ccn12	x	x	11	x	x
Cn1c(C(F)(F)F)nn(CCNC(=O)Cn2cnc3ccccc32)c1=O	x	x	x	x	-11
CC1CCN(c2oc(Cc3cccc4ccccc34)nc2C#N)CC1	-7	u	0	-3	56*
CCN(CC)c1ccc2nc3ccc(N)cc3[n+](-c3ccccc3)c2c1	-19	0	-51	-68	54*
CCC(=O)Nc1ccc(SC#N)cc1C	-10	91*	0	1	-5
O=C(OCc1ccccc1)c1cn(-c2ccccc2)nc1-c1ccncc1	-9	104*	-3	-3	-19
CCOC(=O)[C@@]12CCC3=C1N(CCC3)C(=O)[C@H](CC(=O)N1CCOCC1)C2	x	x	-5	x	x
C[C@@H]1Cc2c(O)c(O)cc(O)c2C(=O)O1	-5	0	x	1	-2
NNc1nc(Nc2ccccc2)nc(Nc2ccccc2)n1	0	-2	4	15	49*
O=C(COc1coc(CN2CCc3ccccc3C2)cc1=O)Nc1ccc(F)cc1F	-16	1	0	211*	-17
COc1ccc(/C=N/NC(C)(C)C)c(OC)c1	-13	0	6	7	x
CC(C(=O)N1CCCC1)N1CCN(c2ccccc2O)CC1 (stereo not given)	-17	0	6	3	1
Cc1cc2nc3ccc(=[N+](C)C)cc-3sc2cc1N	-22	0	x	-12	83*
